Pf Dd2 inh – blocks in vitro growth of P. falciparum Dd2; P. falciparum Dd2 growth, SYBR Green, 72 h; 120,000 tested, 4.3% active; Potency, µM (highest dose often 28.9 µM), inactives show at the top dose activity, negative = inhibition, most hits filed as inhibitors; active = well fitted inhibition curve with a large enough effect;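 also: plate controls were DMSO vehicle for no effect and reference drug for full effect; nearly all actives have a fitted effect of over 65% in size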
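Infected erythrocytes (Dd2, 0.3% parasitemia, 2.5% hematocrit final) are added to compound in RPMI-1640/Albumax II medium, grown 72 h at 37C in low oxygen, then lysed with saponin/Triton-X containing SYBR Green and read by fluorescence.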
* marks the source's active call; other numbers are inactive results; i = inactive; [ ] = dose if it differs, or a comment. This is one part of a sample in which hits are shown more often than they occur. Potency is read from the fitted curve at half-maximal effect.

SMILES	Pf Dd2 inh
Cc1cc2c(cc1C)NC(CC(=O)Nc1ccccc1)C(=O)N2 (configuration not stated)	i
COc1ccc(C(=O)N2CCN(C(=O)COc3ccc(Br)cc3)CC2)cc1OC	36%
Cn1ccc2c(C(=O)NCc3cccnc3)nc(-c3cncnc3)cc21	25%[44.1 µM]
Cn1cc(S(=O)(=O)N2CCCC2)cc1C(=O)Nc1ccc(F)cc1F	-3%
N#Cc1ccc(OCC2CN(Cc3cccc(C(F)(F)F)c3)C(=O)c3c(ccnc3-c3ccc(OCC(=O)O)cc3)O2)cc1 (configuration not stated)	i
Cc1ccc(Nc2nnc(-c3ccc(C)c(S(=O)(=O)N4CCN(C)CC4)c3)c3ccccc23)cc1	7.9µM*
O=C(CS(=O)(=O)c1nc(-c2ccc(Cl)cc2)cn1-c1ccccc1)Nc1ccc(F)cc1F	-1%
Cc1ccc(C(=O)NC(C(=O)N2CCCC2)C2CCN(C(=O)c3ccccc3F)CC2)cc1 (configuration not stated)	i
O=C(Cn1nc2n(c1=O)CCCCC2)N1CCCc2ccccc21	-16%
COc1ccc(C(=O)N2CCC3(CC2)N(C)C(=O)CS3(=O)=O)c(C)c1	8%
CCN1c2cc(C(=O)Nc3cc(F)cc(F)c3)ccc2C(=O)N2CCCCC21 (configuration not stated)	-27%
Cc1ccccc1C(=O)N1CCC(c2nc3ccccc3s2)CC1	1.3µM*
CN1CCCCCC(O)c2cc(C(=O)NCCCN3CCCC3=O)ccc21 (configuration not stated)	i
Cc1ccc2occ(CC(=O)N(Cc3ccc(N(C)C)cc3)C3CCS(=O)(=O)C3)c2c1 (configuration not stated)	-25%
CN(Cc1nccn1Cc1ccccc1)C(=O)CCc1ccc2c(c1)OCO2	-10%
CCOc1cccc(CN2C[C@@H](CO)[C@H](c3nc(C)no3)C2)c1	-23%
COCC1CN(C2CCC2)CC12CCN(C(=O)Cc1ccccc1OC)CC2 (configuration not stated)	13µM*
Cc1nc(C(=O)N2CCOc3c(O)cc(-c4cccc(Cl)c4)cc3C2)cs1	i
CC(C)c1ccc(C2NC(=O)c3n[nH]c(-c4cccs4)c32)cc1 (configuration not stated)	i
COc1ccc(C(=O)NCCc2noc(-c3ccncc3)n2)cn1	2.5µM*
COc1cccc(CC(=O)NCc2nnc3cc(-c4nc(C5CC5)no4)ccn23)c1	6.3µM*
COc1ccc(OCc2nc(C(=O)N3CCCC(C(C)(C)O)C3)co2)cc1 (configuration not stated)	-4%
CCCC(=O)N1Cc2ccccc2CC2(CCN(C)C2)C1 (configuration not stated)	11µM*
CCC(CC)C(=O)N1CCC2(CC1)CC(N(Cc1ccc(F)cc1)C1CC1)CCO2 (configuration not stated)	-13%
CCOC(=O)N1CCC(NC(=O)c2cnn(-c3ccc(OC)cc3)c2C2CCN(C(=O)OC(C)(C)C)CC2)CC1	8.9µM*
SMILES	Pf Dd2 inh
Cc1ccc2c(C)c(C(=O)N(C)Cc3noc4c3CCCC4)oc2c1	-28%
O=c1[nH]c(C2CCCN(Cc3ccccc3)C2)nn1-c1ccc(Cl)cc1 (configuration not stated)	i
Cc1cc(C)cc(NC(=O)C2CCCN2S(=O)(=O)c2ccc3nc(-c4ccccc4)[nH]c3c2)c1 (configuration not stated)	i
CC(C)CN1C(=O)N(CC(=O)N(C)Cc2ccon2)C(=O)C12CCNCC2	1%
CCCCNC(=O)CSC1=Nc2ccccc2C2=NC(CCC(=O)NCc3ccccc3OC)C(=O)N12 (configuration not stated)	-15%
COc1ccccc1CN[C@H]1CC(C)(C)[C@@H]2C[C@@](C)(O)CC[C@]12CCC(=O)NCCN1CCOCC1	-17%
CCOc1ccc(C(=O)NCC(c2ccc3c(c2)OCO3)N2CCOCC2)cc1 (configuration not stated)	9%[0.594 µM]
CC(C)N1CCN(C2CCOC3(CCN(C(=O)C4CC4)CC3)C2)CC1 (configuration not stated)	16%
CCOC(=O)C1CCN(C(=O)C2CCN(c3nnc(C)c4c(C)n(-c5ccccc5)nc34)CC2)CC1	3.2µM*
CCOc1ccc(-c2ccc(NS(=O)(=O)c3ccc(C)cc3)cc2)nn1	10µM*
C1CC(C2CCN(C3CNC3)CC2)CN1 (configuration not stated)	-4%
CC(C)(CC(=O)O)CC(=O)N1Cc2[nH]cnc2C[C@H]1c1nc(Cc2ccccc2)no1	6%[44.1 µM]
CCCCCC(=O)Nc1nc2c(s1)C[C@@H]1[C@](C)(CO)[C@H](O)CC[C@@]1(C)[C@@H]2CC(=O)N[C@H](C)c1ccccc1	5µM*
Cc1ccc(C(=O)N2CCC3(CC2)CC(N(Cc2ccccc2)C2CC2)CCO3)cc1 (configuration not stated)	i
COC(=O)c1ccccc1NC(=O)CN1C(=O)NC2(CCC(C)CC2)C1=O (configuration not stated)	i
COCC1CN(C)CC12CCN(Cc1ccc(C)o1)CC2 (configuration not stated)	-5%
Cc1ccc(C2(C(=O)N3CCC4(CC3)CNC(C(=O)O)C4)CC2)cc1 (configuration not stated)	12%

From PubChem BioAssay
